Assay outcomes: PubChem, National Center for Advancing Translational Sciences (NCATS)
D3 ag – D3 dopamine receptor (human) agonism. D3R DiscoveRx beta-arrestin cells, luminescence, 90 min. max activation, %. AID 652048. 0.58% of 410,000 active. P35462; in the data active = max activation above about 30%
Target sequence (P35462 whole entry, looked up): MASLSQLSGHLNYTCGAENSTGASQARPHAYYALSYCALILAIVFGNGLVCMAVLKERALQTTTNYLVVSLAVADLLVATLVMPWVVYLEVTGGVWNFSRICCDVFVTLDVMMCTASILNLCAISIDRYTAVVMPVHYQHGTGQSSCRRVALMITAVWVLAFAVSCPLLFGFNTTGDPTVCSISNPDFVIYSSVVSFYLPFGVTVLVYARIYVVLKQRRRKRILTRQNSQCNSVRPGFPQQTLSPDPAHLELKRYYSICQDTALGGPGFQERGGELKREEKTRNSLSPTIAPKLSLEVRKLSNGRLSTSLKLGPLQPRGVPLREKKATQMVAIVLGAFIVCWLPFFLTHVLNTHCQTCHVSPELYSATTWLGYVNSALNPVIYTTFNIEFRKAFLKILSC
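Agonist-mode cell screen: cells plated at 1500/well and incubated overnight at 37 °C, then exposed to library compounds for 90 min at 37 °C. Detection reagent was added for 30–60 min at room temperature, and luminescence was read.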
HepG2 viability – counter-screen for TGF-b inhibitors: cytotoxicity in HepG2 cells; HepG2 CAGA-GFP viability, ATP luminescence, 18 h; AID 588856; 0.76% of 410,000 active; Potency, µM (highest dose often 46.1 µM), hits mostly cytotoxic
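HepG2 CAGA-GFP cells (1000/well, DMEM with 1% FBS) received compound, then TGF-beta at 500 pg/mL final, and were incubated 18 hours at 37 degrees C. Viability was read by CellTiter-Glo luminescence. Media-only wells were set as complete cell-killing and DMSO as no toxicity.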
TGFb inhibitor – blocks TGF-b signaling; HepG2 CAGA-GFP TGF-b/SMAD3 reporter, GFP fluorescence, 18 h; TGF-beta stimulated, 500 pg/mL final; Potency, µM (doses to about 46.1 µM), actives largely listed as inhibitors; 1.2% of 410,000 active; AID 588855; also: nearly all actives have a fitted effect of over 65% in size
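TGF-beta reporter screen: HEPG2 CAGA-GFP, 1% FBS, 500 pg/mL TGF-beta final, 18 h; per-cell GFP summed per well; curves fitted and categorized by class.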
ATXN2 expr inh – reduces ATXN2 reporter expression in HEK-293 cells; HEK-293 ATXN2-luciferase reporter, luminescence, 24 h; Potency, µM (doses to about 57 µM), hits mostly inhibitors; 0.72% of 360,000 active; AID 1745845; also: nearly all actives have a fitted effect of over 55% in size
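ATXN2-luciferase reporter cells (luciferase flanked by upstream and downstream ATXN2 gene portions) were treated 24 h at 37 °C with compounds at up to 57 uM. SteadyGlo luminescence gave expression; GF-AFC fluorescence gave viability.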
ATXN viability – cell viability loss in ATXN counter-screen. Potency, µM (doses to about 56.7 µM), hits mostly cytotoxic. S2 cells (HEK-293 line with an ATXN2-luciferase reporter) viability, CellTiter-Fluor protease fluorescence, 24 h. AID 651635. 0.49% of 400,000 active; also: nearly all actives have a fitted effect of over 40% in size
DRD3 antagonist – antagonists of human D3 dopamine receptor | P35462 | D3R cells, DiscoveRx beta-arrestin luminescence, antagonist mode; stronger effect = lower value | max response, negative = inhibition, % | 2.5% of 360,000 active | AID 652054; in the data active = max response below about -50%; inconclusive = no clear call, values can overlap the other calls
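Cells expressing the human receptor were seeded at 1500 cells/well, incubated overnight at 37 degrees C in 5% CO2, then exposed to library compounds with dopamine controls for 90 minutes at 37 degrees C before luminescent detection.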
Of the large screens only hits and unclear results are named; the others gave an inactive call. A selection: hits, their analogues and other compounds. The true share with any hit is near 4.7%. Unless noted, calls follow the shape of the dose curve; as a rule, active = well fitted curve in the direction sought with a large enough effect; inconclusive = small, poorly fitted or top-dose-only effect, or another doubt; inactive = no such curve, though single readings can be large; an effect the other way counts as inactive or inconclusive.

COCCCNCCCCOc1ccc(C)cc1[N+](=O)[O-]	DRD3 antagonist -70
Cc1ccc2c(CC(=O)Nc3c(C(=O)c4ccc(F)cc4)oc4ccccc34)coc2c1C	none (no result: ATXN2 expr inh, ATXN viability, DRD3 antagonist)
O=C(c1ccc(N2C(=O)c3ccccc3C2=O)cc1)N1CCCCC1	none
CC1CN(C(=O)COc2ccc3ccccc3c2Br)CC(C)O1 (centres undefined)	DRD3 antagonist inconclusive
COc1cc(N=Nc2ccccc2C(=O)O)ccc1O	ATXN viability inconclusive, DRD3 antagonist -57.9 (no result: ATXN2 expr inh)
O=C(CNc1ccc2ccccc2c1)N/N=C/c1ccc(C(=O)O)cc1	none
C=CCN(c1ccccc1OC)S(=O)(=O)c1cccc(C(=O)OCC(=O)c2c[nH]c3ccccc23)c1	ATXN viability inconclusive
Cc1ccc(-n2c(Cc3ccccc3)nnc2SCc2nc(-c3cccs3)no2)cc1C	TGFb inhibitor inconclusive, ATXN2 expr inh inconclusive, ATXN viability inconclusive (no result: DRD3 antagonist)
NCCc1nnc(SCc2ccc(Cl)cc2)o1	none (no result: DRD3 antagonist)
CC(C)(C)c1ccc(C(=O)N2CCCCCC2=O)cc1	ATXN2 expr inh 6.3µM
Cc1ccc(Nc2ncnc3nc[nH]c23)cc1	none (no result: D3 ag, ATXN2 expr inh, ATXN viability, DRD3 antagonist)
O=c1c2cc(Br)ccc2nc(-c2cccc(C(F)(F)F)c2)n1O	HepG2 viability 14.1µM, TGFb inhibitor inconclusive, ATXN2 expr inh inconclusive, ATXN viability inconclusive, DRD3 antagonist inconclusive
CC(C)=CCCC(C)=CCCC(C)=CCCC(C)=CCCC(C)=CCCC(C)=CCCC(C)=CCCC(C)=CCCC(C)=CCO	none (no result: D3 ag, HepG2 viability, TGFb inhibitor, ATXN viability, DRD3 antagonist)
Cc1cnc(NC(=O)CCCc2nc3ccccc3s2)s1	TGFb inhibitor inconclusive, ATXN2 expr inh 2.5µM, ATXN viability inconclusive
COc1ccccc1-c1cc2nc(-c3ccccc3)cc(N3CCN(C(=O)c4ccoc4)CC3)n2n1	TGFb inhibitor inconclusive, ATXN2 expr inh inconclusive, ATXN viability inconclusive
COc1ccc(OCCn2c(=N)n(CCO)c3ccccc32)cc1	none
c1ccc(OCCN2CCN(Cc3nc(-c4ccc5c(c4)OCO5)no3)CC2)cc1	D3 ag 73, TGFb inhibitor inconclusive, DRD3 antagonist inconclusive
O=C(CCC(=O)NNC(=O)COc1ccccc1)NCc1ccccc1	HepG2 viability 13µM, TGFb inhibitor inconclusive
CC(C)N1CCN(Cc2ccc(OCc3ccccc3)cc2)CC1CCO (centres undefined)	HepG2 viability 2µM (no result: ATXN2 expr inh)
Cc1ccc(CN2CCSc3ccc(C(=O)NC4CCN(Cc5ccccc5)CC4)cc32)cc1	ATXN2 expr inh inconclusive, ATXN viability inconclusive, DRD3 antagonist -83
O=C(C[C@@H]1C/C=C/CC[C@H](Cc2ccc(F)cc2)C(=O)O[C@H](c2ccccc2)CNC1=O)NCCO	none
COc1ccc(-c2ccc(-c3cc(=O)oc4cc(OC)c(OC)c(OC)c34)cc2)cc1OC	D3 ag 34
CCOc1ccc(Nc2nc(N)nc(CCl)n2)cc1	TGFb inhibitor 11.2µM, ATXN2 expr inh inconclusive, ATXN viability inconclusive
Oc1ccc(Cl)cc1/C=N/c1nccs1	TGFb inhibitor inconclusive
Cn1c(=O)c2sccc2n2c(CCCC(=O)Nc3ccc(F)c(F)c3)nnc12	none (no result: DRD3 antagonist)
CCN1C(=O)c2ccccc2S(=O)c2ccc(C(=O)NCc3ccc(OC)cc3)cc21 (centres undefined)	ATXN viability inconclusive, DRD3 antagonist -51.2 (no result: ATXN2 expr inh)
Clc1cc(Br)ccc1OCCOCCN1CCOCC1	DRD3 antagonist -82.0
CC1=CC(C)(C)N2C(=O)C3(NCCc4c3[nH]c3ccccc43)c3cc(C)cc1c32 (centres undefined)	TGFb inhibitor inconclusive, ATXN viability 22.4µM, DRD3 antagonist inconclusive
Cc1c(CC(=O)N2CCC(C(N)=O)CC2)c(=O)oc2cc3c(cc12)CCC1(CCCCC1)O3	D3 ag 45, ATXN viability inconclusive
CSc1ccc(NC(=O)C2CCN(c3ncccn3)CC2)cc1	none (no result: DRD3 antagonist)
O=C(C[C@H]1C/C=C\C[C@H](NC(=O)OCC2c3ccccc3-c3ccccc32)C(=O)OC[C@H](Cc2ccccc2)NC1=O)N[C@H](CO)Cc1ccccc1	HepG2 viability 12.6µM, TGFb inhibitor inconclusive, ATXN2 expr inh inconclusive, ATXN viability inconclusive, DRD3 antagonist -51.4
COc1cc2c(cc1OC)C(C)N(C(=O)c1cc3c(s1)-c1ccccc1OC3)CC2 (centres undefined)	TGFb inhibitor 11.2µM, ATXN2 expr inh 25.1µM, ATXN viability inconclusive
COc1ccc(C(NC(=O)C2CCN(Cc3ccc(Oc4ccccc4)cc3)CC2)c2ccccc2C)cn1 (centres undefined)	ATXN viability inconclusive, DRD3 antagonist -79
COc1ccc(-n2cc(CNCCc3cscn3)c(-c3ccccc3Cl)n2)cc1	ATXN viability inconclusive, DRD3 antagonist -101
COc1cc(-c2nc(Cn3nnc(C(=O)Nc4ccccc4)c3C)c(C)o2)cc(OC)c1OC	ATXN2 expr inh inconclusive (no result: DRD3 antagonist)
Clc1ccc(/C=C/c2nc3ccccc3[nH]2)cc1	HepG2 viability 11µM, ATXN2 expr inh inconclusive, ATXN viability inconclusive
O=C(NCC1(N2CCOCC2)CCCC1)c1cnn(-c2ncc3c(n2)-c2ccccc2CC3)c1C1CC1	none (no result: D3 ag, HepG2 viability, TGFb inhibitor, ATXN2 expr inh, DRD3 antagonist)
Cc1ccc(OCCCNCCO)c(Br)c1	DRD3 antagonist -60
CN(C)CCNc1cc(N2CCN(C)CC2)ncn1	none (no result: D3 ag, ATXN2 expr inh, ATXN viability, DRD3 antagonist)
Cc1nn(-c2ccccc2)c2nc(=O)n(-c3ccccc3)cc12	DRD3 antagonist -65.0
O=C(NCCNCCO)C1(C(F)(F)F)CC(CCc2ccccc2)CCCO1 (centres undefined)	TGFb inhibitor 4µM (no result: D3 ag, ATXN2 expr inh, ATXN viability, DRD3 antagonist)
O=C(NCc1cccnc1)C(=O)NCC(c1ccco1)N1CCN(c2ccccc2F)CC1 (centres undefined)	D3 ag 51
O=S(=O)(Nc1ccc(-c2csc(-c3ccccc3)n2)cc1)c1ccccc1	HepG2 viability 14µM, TGFb inhibitor inconclusive, ATXN viability inconclusive
COc1ccc(-c2cc(C(F)(F)F)c3c(n2)sc2c(O)cc(=O)[nH]c23)c(OC)c1	HepG2 viability 2.24µM
Cc1ccc(NC(=O)C(C)N=C2NS(=O)(=O)c3ccccc32)cc1F (centres undefined)	DRD3 antagonist -56
O=C(Nc1cccc(-n2cnnn2)c1)c1ccccc1Br	none
CCOc1ccc(S(=O)(=O)N2CCN(c3ccccc3)CC2)cc1C(N)=O	none (no result: DRD3 antagonist)
Cc1ccc2c(C(=O)CNc3nccs3)c[nH]c2c1	none (no result: D3 ag, ATXN2 expr inh, ATXN viability, DRD3 antagonist)
COc1cccc(CNC(=O)CSC2=Nc3ccccc3C3=NC(C)C(=O)N23)c1OC (centres undefined)	none (no result: DRD3 antagonist)
CCOC(=O)CSc1nnc(NCC(=O)OC)c(=O)[nH]1	ATXN viability inconclusive, DRD3 antagonist -56
